# Columns and labels:
# Experiment in all cases: DAPPL (digital affinity profiling via proximity ligation, sequencing); 10 mM Tris-HCl pH 7.5, 50 mM NaCl, 1 mM DTT, 4% glycerol, room temperature, 30 min; GST-TFs on glutathione beads, 16-mer random dsDNA library, 0.1% formaldehyde crosslink after washing; high values mean tight binding
# FLI1 = target: T1, FLI1 (Homo sapiens, UniProt Q01543 1-452); conditions: protein: recombinant; tags: N-terminal GST; dsDNA, one strand shown
# T1 sequence: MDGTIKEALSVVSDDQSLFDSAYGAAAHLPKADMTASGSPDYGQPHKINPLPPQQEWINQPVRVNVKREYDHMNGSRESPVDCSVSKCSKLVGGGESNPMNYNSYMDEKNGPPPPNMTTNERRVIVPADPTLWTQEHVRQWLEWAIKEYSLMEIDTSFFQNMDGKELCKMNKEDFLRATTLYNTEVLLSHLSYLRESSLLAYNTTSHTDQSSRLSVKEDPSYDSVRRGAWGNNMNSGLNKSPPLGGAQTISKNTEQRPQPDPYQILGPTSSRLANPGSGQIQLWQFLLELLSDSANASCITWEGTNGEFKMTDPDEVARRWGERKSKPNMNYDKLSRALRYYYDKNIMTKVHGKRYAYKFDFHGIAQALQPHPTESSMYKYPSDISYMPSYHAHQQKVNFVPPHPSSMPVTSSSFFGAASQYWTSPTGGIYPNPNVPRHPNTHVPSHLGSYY
# How it was run: (§1)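 Pools of DNA-barcoded human transcription factors, expressed in yeast as GST fusions on glutathione beads and combined with a tag-only sample, were incubated with 200 nmole of a 16-mer random double-stranded DNA library. Incubation took 30 min at room temperature in Tris/NaCl/DTT/glycerol buffer and was followed by washing, 0.1% formaldehyde crosslinking, proximity ligation (BsaI/T4 ligase, 1 h, 37 °C), PCR amplification and sequencing on an Illumina NextSeq500. Binding signal is the ratio of a hexamer's read frequency for a factor to its frequency for the tag-only sample.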
# ELK1 = target: T2, ELK1 (Homo sapiens, UniProt P19419 1-428); conditions: protein: recombinant; tags: N-terminal GST; dsDNA, one strand shown
# T2 sequence: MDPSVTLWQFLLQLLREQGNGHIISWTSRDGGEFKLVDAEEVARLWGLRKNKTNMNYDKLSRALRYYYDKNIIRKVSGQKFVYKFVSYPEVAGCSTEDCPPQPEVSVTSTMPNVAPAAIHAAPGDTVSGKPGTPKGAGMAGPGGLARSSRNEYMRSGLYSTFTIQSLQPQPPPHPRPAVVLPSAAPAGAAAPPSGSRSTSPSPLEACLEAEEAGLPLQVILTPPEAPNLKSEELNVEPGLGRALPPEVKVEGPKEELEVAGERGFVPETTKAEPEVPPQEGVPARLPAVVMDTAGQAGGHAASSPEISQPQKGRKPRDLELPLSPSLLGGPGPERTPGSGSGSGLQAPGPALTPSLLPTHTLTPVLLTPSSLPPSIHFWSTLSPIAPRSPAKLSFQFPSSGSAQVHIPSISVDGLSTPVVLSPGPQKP
# How it was run: as §1
# GABPA = target: T3, GABPA (Homo sapiens, UniProt Q06546 1-454); conditions: protein: recombinant; tags: N-terminal GST; dsDNA, one strand shown
# T3 sequence: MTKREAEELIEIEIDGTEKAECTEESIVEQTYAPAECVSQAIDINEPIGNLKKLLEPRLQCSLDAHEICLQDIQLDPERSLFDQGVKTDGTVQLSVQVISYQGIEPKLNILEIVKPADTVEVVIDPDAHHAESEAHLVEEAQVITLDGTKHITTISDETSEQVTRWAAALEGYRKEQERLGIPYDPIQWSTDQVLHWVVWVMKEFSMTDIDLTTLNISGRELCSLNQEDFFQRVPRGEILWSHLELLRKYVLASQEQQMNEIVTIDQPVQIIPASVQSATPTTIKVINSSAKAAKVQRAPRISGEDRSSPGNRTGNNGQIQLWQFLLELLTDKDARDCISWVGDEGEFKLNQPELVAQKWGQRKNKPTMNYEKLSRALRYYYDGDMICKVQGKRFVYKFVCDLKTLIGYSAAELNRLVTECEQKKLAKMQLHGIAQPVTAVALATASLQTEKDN
# How it was run: as §1
# ERG = target: T4, ERG (Homo sapiens, UniProt P11308 1-479); conditions: protein: recombinant; tags: N-terminal GST; dsDNA, one strand shown
# T4 sequence: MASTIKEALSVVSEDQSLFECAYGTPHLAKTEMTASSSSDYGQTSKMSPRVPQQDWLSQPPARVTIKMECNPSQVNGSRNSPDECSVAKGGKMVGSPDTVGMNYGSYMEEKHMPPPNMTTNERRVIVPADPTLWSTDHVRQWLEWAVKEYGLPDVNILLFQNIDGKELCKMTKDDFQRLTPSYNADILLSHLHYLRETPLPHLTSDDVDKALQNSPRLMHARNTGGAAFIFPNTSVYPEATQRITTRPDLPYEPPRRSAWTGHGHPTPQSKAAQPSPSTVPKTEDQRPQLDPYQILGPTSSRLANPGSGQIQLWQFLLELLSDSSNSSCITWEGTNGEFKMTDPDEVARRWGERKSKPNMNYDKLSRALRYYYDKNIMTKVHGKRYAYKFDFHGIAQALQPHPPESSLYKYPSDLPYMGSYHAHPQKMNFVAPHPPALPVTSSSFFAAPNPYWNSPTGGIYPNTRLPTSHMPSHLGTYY
# How it was run: as §1
# ELF1 = ELF1 (Homo sapiens, UniProt P32519 1-619); conditions: protein: recombinant; tags: N-terminal GST; dsDNA, one strand shown
# How it was run: as §1
# EHF = target: T5, EHF (Homo sapiens, UniProt Q9NZC4 1-300); conditions: protein: recombinant; tags: N-terminal GST; dsDNA, one strand shown
# T5 sequence: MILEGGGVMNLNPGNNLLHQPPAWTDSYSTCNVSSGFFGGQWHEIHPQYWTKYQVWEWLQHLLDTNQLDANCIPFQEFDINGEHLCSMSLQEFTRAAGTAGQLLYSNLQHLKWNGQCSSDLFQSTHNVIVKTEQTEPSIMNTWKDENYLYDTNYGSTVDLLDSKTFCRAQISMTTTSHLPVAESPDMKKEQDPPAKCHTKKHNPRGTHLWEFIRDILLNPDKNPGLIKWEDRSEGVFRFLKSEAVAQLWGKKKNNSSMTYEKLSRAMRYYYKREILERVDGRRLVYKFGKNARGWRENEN
# How it was run: as §1
# SPI1 = SPI1 (Homo sapiens, UniProt P17947 1-270); conditions: protein: recombinant; tags: N-terminal GST; dsDNA, one strand shown
# How it was run: as §1
# SPIB = SPIB (Homo sapiens, UniProt Q01892 1-262); conditions: protein: recombinant; tags: N-terminal GST; dsDNA, one strand shown
# How it was run: as §1
# ELK3 = target: T6, ELK3 (Homo sapiens, UniProt P41970 1-407); conditions: protein: recombinant; tags: N-terminal GST; dsDNA, one strand shown
# T6 sequence: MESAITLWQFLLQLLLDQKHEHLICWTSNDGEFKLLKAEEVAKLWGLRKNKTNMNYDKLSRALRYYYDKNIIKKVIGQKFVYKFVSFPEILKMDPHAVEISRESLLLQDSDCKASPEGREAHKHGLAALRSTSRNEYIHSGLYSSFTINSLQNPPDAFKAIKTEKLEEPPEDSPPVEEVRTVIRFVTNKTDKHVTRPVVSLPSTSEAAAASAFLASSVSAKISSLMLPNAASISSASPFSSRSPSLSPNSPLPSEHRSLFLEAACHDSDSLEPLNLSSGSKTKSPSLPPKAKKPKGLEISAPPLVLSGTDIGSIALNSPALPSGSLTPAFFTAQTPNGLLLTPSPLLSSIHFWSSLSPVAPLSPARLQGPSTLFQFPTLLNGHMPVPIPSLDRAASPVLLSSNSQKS
# How it was run: as §1
# FEV = target: T7, FEV (Homo sapiens, UniProt Q99581 1-238); conditions: protein: recombinant; tags: N-terminal GST; dsDNA, one strand shown
# T7 sequence: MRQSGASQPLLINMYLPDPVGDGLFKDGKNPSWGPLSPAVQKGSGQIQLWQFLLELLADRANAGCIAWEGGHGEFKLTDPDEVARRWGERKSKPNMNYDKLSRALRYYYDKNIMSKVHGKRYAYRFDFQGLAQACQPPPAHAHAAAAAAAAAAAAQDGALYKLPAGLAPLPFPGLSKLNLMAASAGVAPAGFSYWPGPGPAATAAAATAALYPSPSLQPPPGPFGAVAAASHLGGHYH
# How it was run: as §1
# ETV5 = ETV5 (Homo sapiens, UniProt P41161 1-510); conditions: protein: recombinant; tags: N-terminal GST; dsDNA, one strand shown
# How it was run: as §1
# HSF1 = HSF1 (Homo sapiens, UniProt Q00613 1-529); conditions: protein: recombinant; tags: N-terminal GST; chain copies: 3; dsDNA, one strand shown
# How it was run: as §1
# SPIC = target: T8, SPIC (Homo sapiens, UniProt Q8N5J4 1-248); conditions: protein: recombinant; tags: N-terminal GST; dsDNA, one strand shown
# T8 sequence: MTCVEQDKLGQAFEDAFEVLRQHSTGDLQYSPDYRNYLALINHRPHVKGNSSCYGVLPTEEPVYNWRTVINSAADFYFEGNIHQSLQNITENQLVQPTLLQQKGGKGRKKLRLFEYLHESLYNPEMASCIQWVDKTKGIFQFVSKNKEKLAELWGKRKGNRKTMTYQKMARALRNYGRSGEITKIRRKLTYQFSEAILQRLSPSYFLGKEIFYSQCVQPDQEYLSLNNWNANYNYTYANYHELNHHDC
# How it was run: as §1
# ELF4 = ELF4 (Homo sapiens, UniProt Q99607 1-663); conditions: protein: recombinant; tags: N-terminal GST; dsDNA, one strand shown
# How it was run: as §1
# ELK4 = target: T9, ELK4 (Homo sapiens, UniProt P28324-2 1-405); conditions: protein: recombinant; tags: N-terminal GST; dsDNA, one strand shown
# T9 sequence: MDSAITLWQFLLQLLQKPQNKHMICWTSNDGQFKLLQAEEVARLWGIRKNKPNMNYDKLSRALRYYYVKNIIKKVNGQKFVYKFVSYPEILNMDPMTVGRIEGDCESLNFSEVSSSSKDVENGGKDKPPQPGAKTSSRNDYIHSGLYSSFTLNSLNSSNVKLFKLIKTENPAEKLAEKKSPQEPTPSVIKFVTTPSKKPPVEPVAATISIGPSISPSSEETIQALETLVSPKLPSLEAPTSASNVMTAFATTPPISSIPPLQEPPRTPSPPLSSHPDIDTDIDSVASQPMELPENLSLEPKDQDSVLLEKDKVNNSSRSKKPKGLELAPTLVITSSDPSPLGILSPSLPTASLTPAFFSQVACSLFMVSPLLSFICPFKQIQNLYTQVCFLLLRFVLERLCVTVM
# How it was run: as §1
# ETV2 = target: T10, ETV2 (Homo sapiens, UniProt O00321 1-342); conditions: protein: recombinant; tags: N-terminal GST; dsDNA, one strand shown
# T10 sequence: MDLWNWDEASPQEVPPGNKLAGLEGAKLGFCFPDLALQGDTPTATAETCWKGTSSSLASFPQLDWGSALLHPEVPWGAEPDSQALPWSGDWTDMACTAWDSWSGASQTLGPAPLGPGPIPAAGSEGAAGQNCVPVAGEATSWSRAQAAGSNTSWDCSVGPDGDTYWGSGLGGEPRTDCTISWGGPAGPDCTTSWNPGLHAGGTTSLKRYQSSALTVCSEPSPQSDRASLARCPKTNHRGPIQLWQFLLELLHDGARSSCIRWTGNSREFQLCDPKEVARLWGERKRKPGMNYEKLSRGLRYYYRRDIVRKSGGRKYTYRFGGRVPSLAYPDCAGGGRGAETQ
# How it was run: as §1
# ELF3 = target: T11, ELF3 (Homo sapiens, UniProt P78545 1-371); conditions: protein: recombinant; tags: N-terminal GST; dsDNA, one strand shown
# T11 sequence: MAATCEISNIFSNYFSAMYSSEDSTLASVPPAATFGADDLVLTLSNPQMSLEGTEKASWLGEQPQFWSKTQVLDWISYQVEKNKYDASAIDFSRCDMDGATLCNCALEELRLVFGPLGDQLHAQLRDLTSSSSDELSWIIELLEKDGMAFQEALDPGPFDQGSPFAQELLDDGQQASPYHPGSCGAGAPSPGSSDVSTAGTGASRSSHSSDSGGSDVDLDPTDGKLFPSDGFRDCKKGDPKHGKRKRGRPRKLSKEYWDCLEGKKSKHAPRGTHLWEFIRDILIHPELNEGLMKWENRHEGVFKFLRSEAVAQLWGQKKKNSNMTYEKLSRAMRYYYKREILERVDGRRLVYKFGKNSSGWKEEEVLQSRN
# How it was run: as §1
# CRX = CRX (Homo sapiens, UniProt O43186 1-299); conditions: protein: recombinant; tags: N-terminal GST; dsDNA, one strand shown
# How it was run: as §1
# ETV1 = ETV1 (Homo sapiens, UniProt P50549 1-477); conditions: protein: recombinant; tags: N-terminal GST; dsDNA, one strand shown
# How it was run: as §1
# Sequence of SPIB (Q01892 whole entry): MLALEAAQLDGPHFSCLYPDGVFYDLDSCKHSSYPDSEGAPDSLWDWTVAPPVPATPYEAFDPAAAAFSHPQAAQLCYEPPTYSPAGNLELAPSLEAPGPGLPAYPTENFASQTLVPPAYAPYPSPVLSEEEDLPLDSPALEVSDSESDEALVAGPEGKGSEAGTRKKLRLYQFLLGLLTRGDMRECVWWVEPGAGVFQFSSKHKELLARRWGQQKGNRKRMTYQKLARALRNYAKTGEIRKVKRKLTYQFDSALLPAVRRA
# Sequence of ETV5 (P41161 whole entry): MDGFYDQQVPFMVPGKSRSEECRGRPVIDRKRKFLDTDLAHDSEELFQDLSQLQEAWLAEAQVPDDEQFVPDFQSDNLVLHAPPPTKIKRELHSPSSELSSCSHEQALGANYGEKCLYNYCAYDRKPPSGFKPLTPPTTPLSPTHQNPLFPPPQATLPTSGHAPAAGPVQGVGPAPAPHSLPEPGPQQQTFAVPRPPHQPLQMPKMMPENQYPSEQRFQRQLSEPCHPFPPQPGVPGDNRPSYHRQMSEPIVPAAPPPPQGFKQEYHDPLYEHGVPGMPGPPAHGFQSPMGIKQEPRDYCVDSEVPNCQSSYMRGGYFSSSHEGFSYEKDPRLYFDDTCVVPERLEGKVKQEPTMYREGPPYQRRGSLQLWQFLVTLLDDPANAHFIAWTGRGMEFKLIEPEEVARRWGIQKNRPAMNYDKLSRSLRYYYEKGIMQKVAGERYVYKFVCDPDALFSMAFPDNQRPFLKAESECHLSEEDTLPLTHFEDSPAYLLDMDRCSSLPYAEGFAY
# Sequence of ELF1 (P32519 whole entry): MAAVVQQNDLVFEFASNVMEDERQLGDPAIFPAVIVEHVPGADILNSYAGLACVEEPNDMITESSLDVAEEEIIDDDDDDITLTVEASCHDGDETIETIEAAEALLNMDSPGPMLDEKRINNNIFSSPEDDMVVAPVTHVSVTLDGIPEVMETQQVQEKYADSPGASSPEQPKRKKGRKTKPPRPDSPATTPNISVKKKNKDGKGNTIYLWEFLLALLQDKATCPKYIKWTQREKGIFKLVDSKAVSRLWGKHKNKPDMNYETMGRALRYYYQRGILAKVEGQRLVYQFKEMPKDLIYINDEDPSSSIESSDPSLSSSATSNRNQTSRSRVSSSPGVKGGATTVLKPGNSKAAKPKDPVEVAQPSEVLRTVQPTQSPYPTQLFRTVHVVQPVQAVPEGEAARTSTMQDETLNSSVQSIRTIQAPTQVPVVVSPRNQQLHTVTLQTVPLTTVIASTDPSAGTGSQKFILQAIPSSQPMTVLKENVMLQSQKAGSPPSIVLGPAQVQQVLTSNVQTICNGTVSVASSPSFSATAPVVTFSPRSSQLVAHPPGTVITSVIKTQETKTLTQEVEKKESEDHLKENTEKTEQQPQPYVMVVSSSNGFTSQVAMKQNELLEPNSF
# Sequence of CRX (O43186 whole entry): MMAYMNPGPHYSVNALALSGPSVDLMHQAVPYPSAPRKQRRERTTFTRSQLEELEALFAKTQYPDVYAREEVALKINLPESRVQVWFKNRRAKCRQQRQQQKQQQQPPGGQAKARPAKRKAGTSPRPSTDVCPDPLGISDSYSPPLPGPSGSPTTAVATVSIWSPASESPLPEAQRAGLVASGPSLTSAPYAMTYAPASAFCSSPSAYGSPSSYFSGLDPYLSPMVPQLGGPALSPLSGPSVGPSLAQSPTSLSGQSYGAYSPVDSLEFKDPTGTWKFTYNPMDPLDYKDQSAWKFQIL
# Sequence of ETV1 (P50549 whole entry): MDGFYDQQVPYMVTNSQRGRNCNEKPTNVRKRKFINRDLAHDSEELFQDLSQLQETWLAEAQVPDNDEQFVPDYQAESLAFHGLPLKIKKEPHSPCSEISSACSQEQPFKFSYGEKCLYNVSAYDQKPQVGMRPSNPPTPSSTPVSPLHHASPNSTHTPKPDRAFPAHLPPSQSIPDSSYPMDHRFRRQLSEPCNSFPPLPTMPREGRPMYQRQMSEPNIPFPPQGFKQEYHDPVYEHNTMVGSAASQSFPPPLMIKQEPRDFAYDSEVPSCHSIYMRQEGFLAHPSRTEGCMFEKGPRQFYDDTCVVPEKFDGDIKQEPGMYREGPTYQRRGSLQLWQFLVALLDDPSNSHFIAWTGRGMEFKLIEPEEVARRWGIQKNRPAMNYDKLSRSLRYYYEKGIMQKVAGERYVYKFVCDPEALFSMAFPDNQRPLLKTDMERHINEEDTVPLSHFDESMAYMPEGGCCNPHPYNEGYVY
# Sequence of ELF4 (Q99607 whole entry): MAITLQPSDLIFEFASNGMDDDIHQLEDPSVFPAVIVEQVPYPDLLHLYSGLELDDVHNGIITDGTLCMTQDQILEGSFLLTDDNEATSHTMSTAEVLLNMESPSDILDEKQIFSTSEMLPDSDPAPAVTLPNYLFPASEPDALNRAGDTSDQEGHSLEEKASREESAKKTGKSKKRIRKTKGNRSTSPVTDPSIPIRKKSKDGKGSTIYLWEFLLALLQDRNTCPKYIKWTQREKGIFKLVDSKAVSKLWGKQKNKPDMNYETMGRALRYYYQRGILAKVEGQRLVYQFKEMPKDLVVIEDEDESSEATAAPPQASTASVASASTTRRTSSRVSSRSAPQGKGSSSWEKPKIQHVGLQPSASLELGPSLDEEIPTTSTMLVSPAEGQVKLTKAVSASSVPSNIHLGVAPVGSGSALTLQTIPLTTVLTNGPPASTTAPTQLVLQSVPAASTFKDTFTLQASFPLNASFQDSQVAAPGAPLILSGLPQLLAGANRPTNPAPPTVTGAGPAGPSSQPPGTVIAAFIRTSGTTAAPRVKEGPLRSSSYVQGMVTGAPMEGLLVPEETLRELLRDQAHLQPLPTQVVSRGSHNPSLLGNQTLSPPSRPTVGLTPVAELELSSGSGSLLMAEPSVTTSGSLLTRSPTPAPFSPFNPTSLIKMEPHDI
# Sequence of HSF1 (Q00613 whole entry): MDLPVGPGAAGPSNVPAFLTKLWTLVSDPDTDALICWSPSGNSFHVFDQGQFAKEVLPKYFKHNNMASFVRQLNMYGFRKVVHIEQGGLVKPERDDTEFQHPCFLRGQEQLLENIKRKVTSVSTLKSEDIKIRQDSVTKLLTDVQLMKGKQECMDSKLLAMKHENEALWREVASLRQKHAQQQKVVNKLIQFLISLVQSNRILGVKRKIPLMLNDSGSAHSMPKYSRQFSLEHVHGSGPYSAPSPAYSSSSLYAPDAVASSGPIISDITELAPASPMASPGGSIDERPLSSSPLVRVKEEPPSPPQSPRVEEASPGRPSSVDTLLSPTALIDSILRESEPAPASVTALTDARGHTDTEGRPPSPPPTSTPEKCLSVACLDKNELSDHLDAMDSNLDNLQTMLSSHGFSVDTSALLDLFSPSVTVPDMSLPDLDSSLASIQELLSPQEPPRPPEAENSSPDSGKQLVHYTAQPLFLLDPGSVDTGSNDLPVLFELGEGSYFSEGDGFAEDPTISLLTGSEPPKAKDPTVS
sequence,measurement,setting,value
AATCAA,binding signal,FLI1,"1.1 fold enrichment (6-mer frequency, TF over GST control)"
same,binding signal,ELK1,"1.18 fold enrichment (6-mer frequency, TF over GST control)"
same,binding signal,GABPA,"1.15 fold enrichment (6-mer frequency, TF over GST control)"
same,binding signal,ERG,"1.21 fold enrichment (6-mer frequency, TF over GST control)"
same,binding signal,ELF1,"1.17 fold enrichment (6-mer frequency, TF over GST control)"
same,binding signal,EHF,"1.12 fold enrichment (6-mer frequency, TF over GST control)"
same,binding signal,SPI1,"1.15 fold enrichment (6-mer frequency, TF over GST control)"
same,binding signal,SPIB,"1.14 fold enrichment (6-mer frequency, TF over GST control)"
same,binding signal,ELK3,"1.14 fold enrichment (6-mer frequency, TF over GST control)"
same,binding signal,FEV,"1.19 fold enrichment (6-mer frequency, TF over GST control)"
same,binding signal,ETV5,"1.14 fold enrichment (6-mer frequency, TF over GST control)"
same,binding signal,HSF1,"1.13 fold enrichment (6-mer frequency, TF over GST control)"
same,binding signal,SPIC,"1.11 fold enrichment (6-mer frequency, TF over GST control)"
same,binding signal,ELF4,"1.21 fold enrichment (6-mer frequency, TF over GST control)"
same,binding signal,ELK4,"1.18 fold enrichment (6-mer frequency, TF over GST control)"
same,binding signal,ETV2,"1.48 fold enrichment (6-mer frequency, TF over GST control)"
same,binding signal,ELF3,"1.24 fold enrichment (6-mer frequency, TF over GST control)"
same,binding signal,CRX,"1.32 fold enrichment (6-mer frequency, TF over GST control)"
same,binding signal,ETV1,"1.19 fold enrichment (6-mer frequency, TF over GST control)"

# Source: publication PMC7862700, “An all-to-all approach to the identification of sequence-specific readers for epigenetic DNA modifications on cytosine”
